High-throughput results deposited in PubChem BioAssay by National Center for Advancing Translational Sciences (NCATS).
HP1b binding inh: inhibitors of HP1-beta chromodomain binding to methylated histone tails; Potency, µM (highest dose often 114 µM), for inactives: at the highest dose activity change, negative = inhibition, usual class: inhibitors; AID 540317; P83916; 390,000 compounds, 0.56% hits; AlphaScreen HP1-beta / biotin-H3K9me3 peptide binding; note: potency is the fitted concentration of half-maximal effect; nearly all actives have a fitted effect of over 70% in size
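Compound inhibition of the preformed complex between 50 nM HP1-beta and 50 nM biotinylated H3K9me3 peptide was read by AlphaScreen. Buffer was PBS pH 7.4 with 0.01% Tween-20. Incubations ran 30 min at room temperature, with 10 ug/mL donor/acceptor beads.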
BAZ2B block: blocks human BAZ2B; AlphaScreen BAZ2B-H3K14Ac peptide displacement; 360,000 compounds, 4.4% hits; Potency, µM (highest dose often 114 µM), inactives show at the top dose activity change, negative = inhibition, usual class: inhibitors; Q9UIF8; note: potency is the fitted concentration of half-maximal effect; % is set by controls: 0 for no effect and ±100 for the full control effect; nearly all actives have a fitted effect of over 60% in size
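AlphaScreen displacement: compounds (up to 110uM) incubated 30 min at room temperature with a preformed 50 nM BAZ2B/50 nM biotinylated H3K14Ac peptide complex in PBS pH 7.4 with Tween-20. Donor and acceptor beads at 10 ug/mL final added, 20 min light-protected before reading.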
G9a inh: inhibitors of human histone lysine methyltransferase G9a; Q96KQ7; G9a H3K9 monomethylation, AlphaScreen, 2 h; Potency, µM (doses to about 102 µM), for inactives: at the highest dose activity, negative = inhibition, hits mostly inhibitors; 350,000 compounds, 8.8% hits; AID 504332; note: potency is the fitted concentration of half-maximal effect; % is set by controls: 0 for no effect and ±100 for the full control effect; nearly all actives have a fitted effect of over 75% in size
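Methyltransferase reactions run at room temperature for 2 h (20 nM enzyme, 500 nM biotin-H3K9 peptide, 20 uM SAM) after a 15 min compound preincubation; product detected by AlphaScreen beads and anti-H3K9me1 antibody.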
Six1-Eya2 inh: blocks human Six1 binding to Eya2. Q15475+O00167. AlphaScreen GST-Six1/His-Eya2 binding, biochemical; active compounds read low. activity change, % (test concentration not listed). 360,000 compounds, 0.56% hits. AID 651725; in the data active = activity change below about -65%; inconclusive = mostly about -30% to -63%; note: % is set by controls: 0 for no effect and ±100 for the full control effect
Target sequence (O00167 whole entry, looked up): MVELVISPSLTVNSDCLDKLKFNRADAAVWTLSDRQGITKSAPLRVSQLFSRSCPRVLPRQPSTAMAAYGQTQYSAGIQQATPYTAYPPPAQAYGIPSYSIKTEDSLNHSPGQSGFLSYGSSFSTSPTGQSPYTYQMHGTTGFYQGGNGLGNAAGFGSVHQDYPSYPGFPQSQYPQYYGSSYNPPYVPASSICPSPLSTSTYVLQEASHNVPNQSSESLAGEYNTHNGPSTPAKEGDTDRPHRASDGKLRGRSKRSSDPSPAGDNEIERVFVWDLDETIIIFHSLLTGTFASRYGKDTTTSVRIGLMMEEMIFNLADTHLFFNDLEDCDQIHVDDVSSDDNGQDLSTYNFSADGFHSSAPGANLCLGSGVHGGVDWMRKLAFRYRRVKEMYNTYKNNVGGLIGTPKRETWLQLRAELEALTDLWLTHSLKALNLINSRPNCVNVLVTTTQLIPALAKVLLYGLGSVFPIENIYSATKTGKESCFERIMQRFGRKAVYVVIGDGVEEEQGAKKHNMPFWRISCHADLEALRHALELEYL
Target sequence (Q15475 whole entry, looked up): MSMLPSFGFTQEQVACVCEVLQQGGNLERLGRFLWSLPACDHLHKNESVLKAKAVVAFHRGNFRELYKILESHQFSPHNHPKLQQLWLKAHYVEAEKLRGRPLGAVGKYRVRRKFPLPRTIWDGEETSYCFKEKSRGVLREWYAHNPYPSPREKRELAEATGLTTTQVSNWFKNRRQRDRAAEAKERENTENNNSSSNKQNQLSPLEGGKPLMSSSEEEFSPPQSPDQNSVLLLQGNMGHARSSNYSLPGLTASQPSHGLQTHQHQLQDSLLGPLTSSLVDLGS
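Six1/Eya2 binding was read as AlphaScreen signal after compounds were pinned into GST-Six1 plus His-tagged Eya2 (5X stock 250/500 nM) in pH 8.0 Tris/NaCl/TCEP buffer, beads added, then incubated 1 h, 37 C, dark.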
CtBP-E1A inh: CtBP/E1A binding inhibition; AlphaScreen GST-E1A/His-CtBP binding, 1536-well; active compounds read low; activity change, % (concentration not given with the values); 340,000 compounds, 0.49% hits; AID 651724; in the data active = activity change below about -65%; inconclusive = mostly about -30% to -63%; note: % is set by controls: 0 for no effect and ±100 for the full control effect
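Steps: dispense buffer (Tris pH 8.0, NaCl 300 mM, TCEP 1 mM, BSA, Tween 20); add 5X protein mix (GST-E1A, His-CtBP, 125 nM each); pin 23 nL compound; 2 h at 37 °C, dark; add 5X beads (50 ug/mL); 1 h; read.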
JMJD2A Tudor inh: blocks the human JMJD2A Tudor domain | Potency, µM (titrated, usually from 114 µM), inactives show at the top dose activity change, negative = inhibition, usual class: inhibitors | 390,000 compounds, 4.4% hits | O75164 | AID 504339 | AlphaScreen JMJD2A-Tudor / H3K4me3 peptide binding; note: potency is the fitted concentration of half-maximal effect; % is set by controls: 0 for no effect and ±100 for the full control effect; nearly all actives have a fitted effect of over 50% in size
Numbers without * were called inactive; [ ] = another dose, or the depositor's remark. Only some compounds are listed: those with a hit (about 10% of all), similar ones and a draw of the others. Unless noted, calls come from the whole dose curve; as a rule, active = well fitted inhibition curve with a large enough effect; inconclusive = small, poorly fitted or top-dose-only effect; inactive = no such curve, though single readings can be large or run the other way.

Cc1ccc(C)c(NC(=O)CCC(=O)N/N=C/c2cc([N+](=O)[O-])ccc2O)c1 was read as HP1b binding inh -6%, BAZ2B block -1%, G9a inh 0%, Six1-Eya2 inh -86* and JMJD2A Tudor inh 1%[11.4 µM].
`COc1cc(OC)c(NC(=O)Nc2ccc3c(c2)N(C)C(=O)c2ccccc2S3)cc1Cl` gave HP1b binding inh 12%, BAZ2B block -22%, G9a inh -7%[59 µM] and JMJD2A Tudor inh -32%.
Screening Cn1c(=O)c(C(=O)NNC(=O)c2ccccc2Br)c(O)c2ccccc21 returned HP1b binding inh 45%, BAZ2B block -2%, G9a inh 10%[59 µM], Six1-Eya2 inh -66*, CtBP-E1A inh inconclusive and JMJD2A Tudor inh -9%.
CCCCNC(=O)CCC(=O)Nc1ccc2nc(N3CCN(C)CC3)cc(C)c2c1 was read as HP1b binding inh 12%[57 µM], BAZ2B block -20%, G9a inh -9%[59 µM], Six1-Eya2 inh 8 and JMJD2A Tudor inh -20%.
For O=C(NNC(=S)Nc1cccc(C(F)(F)F)c1)c1cccc(Cl)c1 the results were HP1b binding inh inconclusive, BAZ2B block -28%, G9a inh inconclusive, Six1-Eya2 inh -19, CtBP-E1A inh -18 and JMJD2A Tudor inh -33%.
Screening O=C(O)c1ccc(Nc2cccc(F)c2)c([N+](=O)[O-])c1 returned HP1b binding inh 29%, BAZ2B block -6%, G9a inh -8%, Six1-Eya2 inh 3, CtBP-E1A inh -4 and JMJD2A Tudor inh -16%.
COc1ccc(Cc2nnc(NC(=O)c3c(-c4ccccc4)noc3C)s2)cc1OC was read as BAZ2B block -7% and G9a inh 40µM*.
Screening COc1ccccc1N1CCN(CC(=O)Nc2ccc(S(=O)(=O)N3CCCCCC3)cc2)CC1 returned HP1b binding inh 22%, BAZ2B block -7%, G9a inh 5%[2.33 µM], Six1-Eya2 inh -5, CtBP-E1A inh -11 and JMJD2A Tudor inh -28%.
Cc1cc(Br)ccc1NC(=O)CN(C)C(=O)Cn1c(=O)cnc2ccccc21 was read as HP1b binding inh inconclusive, BAZ2B block 79µM*, Six1-Eya2 inh 0, CtBP-E1A inh 0 and JMJD2A Tudor inh 18µM*.
Screening Cc1cc(C)c(NC(=O)Cn2c(=O)n(CCC(C)C)c(=O)c3cccnc32)c(C)c1 returned HP1b binding inh 7%, BAZ2B block 5%, G9a inh 11%[59 µM] and JMJD2A Tudor inh -17%.
`Cc1noc(C)c1CCC(=O)N1CCCC(CCC(=O)NCc2ccc(F)c(F)c2)C1` (configuration not stated) gave HP1b binding inh inconclusive, BAZ2B block -24%, G9a inh inconclusive, Six1-Eya2 inh -8 and JMJD2A Tudor inh 100µM*.
Screening Cc1nc2ccccn2c1C(=O)NNC(=O)Nc1ccccc1 returned HP1b binding inh 26%, BAZ2B block -18%, G9a inh 50µM*, Six1-Eya2 inh -7, CtBP-E1A inh -15 and JMJD2A Tudor inh -2%.
`CC(C)(C)OC(=O)NCCC(=O)N/N=C/c1ccc2ncccc2c1` gave HP1b binding inh 7%, BAZ2B block -11%, G9a inh -39%, Six1-Eya2 inh inconclusive, CtBP-E1A inh -20 and JMJD2A Tudor inh -2%.
`CN(Cc1ccccc1)c1ccc(-c2nc(-c3ccccn3)no2)cc1[N+](=O)[O-]` gave HP1b binding inh 40%, BAZ2B block 4%, G9a inh inconclusive and JMJD2A Tudor inh 6%.
`COc1ccccc1CNC(=O)CCn1c(=O)c2ccccc2n(CC(=O)Nc2cc(Cl)ccc2C)c1=O` gave HP1b binding inh 26%, BAZ2B block -9%, G9a inh -6%[59 µM] and JMJD2A Tudor inh -2%.
Screening O=C(NCc1ccc(F)cc1)C1CCN(S(=O)(=O)N2CCCC2)CC1 returned HP1b binding inh 18%, BAZ2B block -3%, G9a inh -34%, Six1-Eya2 inh 0 and JMJD2A Tudor inh inconclusive.
`O=[N+]([O-])c1cc(F)c2cccnc2c1O` gave HP1b binding inh 11%, BAZ2B block 11µM*, G9a inh 8.9µM*, Six1-Eya2 inh -88* and JMJD2A Tudor inh 10µM*.
